Values joined by “and” are separate entries in the source; they are usually repeats but may differ in a detail not shown here. Equal values may be shown once. More than one record can exist for a structure, and the calls need not agree. Active and inactive are the calls of the source. How the source made its calls: active means hit-call score of the fitted dose curve at least 0.9, where 1 is the maximum; inactive means score below 0.9.
How the values were obtained:
[1] = read-out: Urokinase-type plasminogen activator receptor (uPAR), PLAUR (gene 5329); experiment: BSK_4H_uPAR: BioMAP Diversity Plus: 4H Assay for Urokinase-type plasminogen activator receptor (uPAR) Biomarker Activity (AID 2283030); conditions: primary human endothelial cells (HUVEC); actives raise or lower the signal
Procedure, shortened: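 HUVEC, 24 h post-dose; uPAR by ELISA; bidirectional fit vs DMSO baseline.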

[2] = read-out: Vascular endothelial growth factor receptor 2 (Homo sapiens) (UniProt P35968); experiment: BSK_4H_VEGFRII: BioMAP Diversity Plus: 4H Assay for Vascular endothelial growth factor receptor 2 (VEGFR2) Biomarker Activity (AID 2283031); conditions: primary human endothelial cells (HUVEC); actives raise or lower the signal;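 on AC50: cell-surface VEGFR2 protein level quantified by ELISA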
Procedure, shortened: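 HUVEC (human primary), 4H system; 24 h post-dose; VEGFRII by ELISA; bidirectional curve fit vs DMSO baseline; gain or loss of signal scored.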

[3] = read-out: Human Leukocyte Antigen - DR isotype (HLADR), HLA-DRA (gene 3122); experiment: BSK_BE3C_HLADR: BioMAP Diversity Plus: BE3C Assay for Human Leukocyte Antigen - DR isotype (HLADR) Biomarker Activity (AID 2283032); conditions: primary human bronchial epithelial cells; actives raise or lower the signal
Procedure, shortened: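 Human primary bronchial epithelial cells in the BE3C system were exposed to chemicals for 24 h, after which HLA-DR levels were quantified by ELISA. Activity was fitted bidirectionally, gain or loss of signal, against DMSO as negative control and baseline.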

[4] = read-out: Vascular cell adhesion molecule 1 (VCAM1), VCAM1 (gene 7412); experiment: BSK_4H_VCAM1: BioMAP Diversity Plus: 4H Assay for Vascular cell adhesion molecule 1 (VCAM1) Biomarker Activity (AID 2283033); conditions: primary human endothelial cells (HUVEC); actives raise or lower the signal
Procedure, shortened: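 Primary human umbilical vein endothelial cells were exposed to chemicals for 24 h, after which VCAM-1 was quantified by ELISA. Responses were fitted bidirectionally against DMSO as negative control and activity baseline.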

[5] = read-out: Interferon-gamma inducible Protein 10 (IP10), CXCL10 (gene 3627); experiment: BSK_BE3C_IP10: BioMAP Diversity Plus: BE3C Assay for Interferon-gamma inducible Protein 10 (IP10) Biomarker Activity (AID 2283034); conditions: primary human bronchial epithelial cells; actives raise or lower the signal
Procedure, shortened: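 Human primary bronchial epithelial cells were exposed to chemicals for 24 hours, after which IP-10 levels were measured by ELISA. Data were fitted bidirectionally against DMSO, which served as the negative control and activity baseline.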

[6] = read-out: Monokine induced gamma interferon (MIG), CXCL9 (gene 4283); experiment: BSK_BE3C_MIG: BioMAP Diversity Plus: BE3C Assay for Monokine induced gamma interferon (MIG) Biomarker Activity (AID 2283035); conditions: primary human bronchial epithelial cells; actives raise or lower the signal
Procedure, shortened: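 ELISA read-out of MIG in human lung bronchial epithelial primary cultures, 24 h post-dosing. Bidirectional curve fit vs DMSO baseline.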

[7] = read-out: Transforming growth factor beta 1 (TGFb1), TGFB1 (gene 7040); experiment: BSK_BE3C_TGFb1: BioMAP Diversity Plus: BE3C Assay for Transforming growth factor beta 1 (TGFb1) Biomarker Activity (AID 2283036); conditions: primary human bronchial epithelial cells; actives raise or lower the signal
Procedure, shortened: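 Human primary bronchial epithelial cells (BE3C system) were dosed with chemical and TGF-b1 levels measured by ELISA at 24 h. Activity was fitted bidirectionally relative to DMSO negative control as baseline.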

[8] = read-out: Plasminogen activator inhibitor-1 (PAI1), SERPINE1 (gene 5054); experiment: BSK_BE3C_PAI1: BioMAP Diversity Plus: BE3C Assay for Plasminogen activator inhibitor-1 (PAI1) Biomarker Activity (AID 2283037); conditions: primary human bronchial epithelial cells; actives raise or lower the signal
Procedure, shortened: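 Human primary bronchial epithelial cells were exposed to chemical for 24 h, then PAI-1 was quantified by ELISA. Activity was fitted bidirectionally relative to the DMSO negative control baseline.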

[9] = read-out: urokinase plasminogen activator (uPA), PLAU (gene 5328); experiment: BSK_BE3C_uPA: BioMAP Diversity Plus: BE3C Assay for urokinase plasminogen activator (uPA) Biomarker Activity (AID 2283038); conditions: primary human bronchial epithelial cells; actives raise or lower the signal
Procedure, shortened: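 ELISA read-out of uPA in human lung primary bronchial epithelial cultures, 24 h post-dosing. Gain or loss of signal fitted bidirectionally relative to DMSO baseline; cytotoxicity checked in parallel cultures via SRB total protein stain.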

[10] = read-out: Urokinase-type plasminogen activator receptor (uPAR), PLAUR (gene 5329); experiment: BSK_BE3C_uPAR: BioMAP Diversity Plus: BE3C Assay for Urokinase-type plasminogen activator receptor (uPAR) Biomarker Activity (AID 2283039); conditions: primary human bronchial epithelial cells; actives raise or lower the signal
Procedure, shortened: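 Primary human bronchial epithelial cells were dosed with chemical and harvested 24 h later; uPAR was quantified by ELISA. Activity was fitted bidirectionally against DMSO as negative control and baseline.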

Measured: AC50

O[Si](c1ccccc1)(c1ccccc1)c1ccccc1
active: [1] 4.82 µM | [2] 29.5 µM | [4] 14.8 µM | [8] 8.71 µM
inactive: all other assays above

O=C(O)C(F)(F)C(F)(F)C(F)(F)C(F)(F)C(F)(F)C(F)(F)C(F)(F)C(F)(F)C(F)(F)C(F)(F)C(F)(F)C(F)(F)F
active: [2] 22 µM and 11.1 µM | [4] 3.66 µM and 1.18 µM
not listed: [7]
inactive: all other assays above

C=CC(F)(F)C(F)(F)C(F)(F)C(F)(F)C(F)(F)C(F)(F)C(F)(F)C(F)(F)C=C
not listed: [7] | [9]
inactive: all other assays above

O=C(O)C(F)(OC(F)(F)C(F)(OC(F)(F)C(F)(F)C(F)(F)F)C(F)(F)F)C(F)(F)F (stereo unspecified)
not listed: [7] | [9]
inactive: all other assays above

CCCCC(CC)COP(=O)(O)OCC(CC)CCCC (stereo unspecified)
active: [3] 29.3 µM and 31.6 µM | [5] 32 µM and 31.2 µM | [6] 32.8 µM and 29.5 µM | [8] 16.2 µM and 20 µM | [10] 5.24 µM
inactive: [1] | [2] | [4] | [9] | [10]

OCC(F)(F)C(F)(F)C(F)(F)C(F)F
not listed: [7] | [9]
inactive: all other assays above

O=C(CC(=O)C(F)(F)C(F)(F)F)C(F)(F)F
not listed: [7] | [9]
inactive: all other assays above

FC(F)(F)C(F)(F)C(F)(F)C(F)(F)CCI
not listed: [7] | [9]
inactive: all other assays above

OCC(F)(F)C(F)(F)C(F)(F)F
not listed: [7] | [9]
inactive: all other assays above

FC(F)(F)C(F)(F)C(F)(F)N(C(F)(F)C(F)(F)C(F)(F)F)C(F)(F)C(F)(F)C(F)(F)F
not listed: [7]
inactive: all other assays above

FC(F)(Br)C(F)(F)C(F)(F)C(F)(F)C(F)(F)C(F)(F)Br
not listed: [7]
inactive: all other assays above

OCC(F)(F)C(F)(F)C(F)(F)C(F)(F)C(F)(F)C(F)F
not listed: [7]
inactive: all other assays above

O=C(O)C(F)(F)C(F)(F)C(F)(F)C(F)(F)F
not listed: [7] | [9]
inactive: all other assays above

C=C(C)C(=O)OCCC(F)(F)C(F)(F)C(F)(F)C(F)(F)C(F)(C(F)(F)F)C(F)(F)F
not listed: [7]
inactive: all other assays above

CCO[Si](CCC(F)(F)C(F)(F)C(F)(F)C(F)(F)C(F)(F)C(F)(F)F)(OCC)OCC
not listed: [7] | [9]
inactive: all other assays above

FC(F)(F)C(F)(F)C(F)(F)C(F)(F)C(F)(F)C(F)(F)C(F)(F)C(F)(F)CCS
not listed: [7] | [9]
inactive: all other assays above

CCCCCCCCC(F)(F)C(F)(F)C(F)(F)C(F)(F)C(F)(F)C(F)(F)F
not listed: [7]
inactive: all other assays above

FC(F)(F)C(F)(F)C(F)(F)C(F)(F)C(F)(F)C(F)(F)C(F)(F)C(F)(F)F
not listed: [7] | [9]
inactive: all other assays above

OCCCC(F)(F)C(F)(F)C(F)(F)C(F)(F)C(F)(F)C(F)(F)C(F)(F)F
active: [1] 51.2 µM and 47.3 µM | [2] 44.6 µM and 45.4 µM | [3] 50.4 µM and 45.9 µM | [4] 46.4 µM and 48.6 µM | [5] 47.6 µM and 46.4 µM | [6] 49.6 µM and 55.7 µM | [8] 47.1 µM and 30 µM | [9] 46.5 µM and 47.5 µM | [10] 52.4 µM and 47.2 µM

FC(F)(F)C(F)(F)C(F)(F)C(F)(F)C(F)(F)C(F)(F)C(F)(F)Br
not listed: [7] | [9]
inactive: all other assays above

FC(F)(F)C(F)(F)C(F)(F)C(F)(F)C(F)(F)C(F)(F)C(F)(F)I
not listed: [7] | [9]
inactive: all other assays above

FC(F)(F)C(F)(F)C(F)(F)CI
not listed: [7] | [9]
inactive: all other assays above

O=S(=O)(OCCOC(F)(F)F)C(F)(F)F
not listed: [7] | [9]
inactive: all other assays above

O=C(O)C(F)(F)C(F)(F)C(F)(F)C(F)(F)C(F)(F)C(F)(F)C(F)(F)C(F)(F)C(F)(F)C(F)F
inactive: [1] | [2]
active: [3] 10.5 µM | [4] 47.8 µM and 55.4 µM | [5] 8.14 µM and 8.37 µM | [6] 15 µM and 14.9 µM | [8] 14 µM and 12.1 µM | [10] 15.7 µM and 16.7 µM

O=C(O)C(F)(OC(F)(F)C(F)(OC(F)(F)C(F)(OC(F)(F)C(F)(F)C(F)(F)F)C(F)(F)F)C(F)(F)F)C(F)(F)F (stereo unspecified)
not listed: [7]
inactive: all other assays above

CCCCCCOC(=O)c1ccccc1O
active: [1] 38.5 µM and 44.3 µM | [4] 43.2 µM and 42.5 µM
not listed: [7]
inactive: all other assays above

CC(C)(C)C(=O)CC(=O)C(F)(F)C(F)(F)C(F)(F)F
not listed: [7] | [9]
inactive: all other assays above

C=CC(F)(F)C(F)(F)C(F)(F)C(F)(F)C(F)(F)C(F)(F)C(F)(F)C(F)(F)F
not listed: [7] | [9]
inactive: all other assays above

O=C(O)C(F)(F)C(F)(F)F
not listed: [7] | [9]
inactive: all other assays above

O=C(O)C(F)(F)C(F)(F)C(F)(F)F
not listed: [7] | [9]
inactive: all other assays above

O=S(=O)(OCC(F)F)C(F)(F)F
not listed: [7] | [9]
inactive: all other assays above

C=C(C)C(=O)OCC(F)(F)C(F)(F)C(F)(F)F
not listed: [7]
inactive: all other assays above

C=CC(=O)OCC(F)(F)C(F)(F)C(F)(F)C(F)(F)C(F)(F)C(F)(F)C(F)(F)F
not listed: [7]
inactive: all other assays above

C=C(C)C(=O)OCC(F)(F)C(F)(F)C(F)(F)C(F)(F)C(F)(F)C(F)(F)C(F)(F)F
not listed: [7] | [9]
inactive: all other assays above

O=C(O)C=C(C(F)(F)F)C(F)(F)F
active: [4] 15.2 µM and 5.95 µM
not listed: [7] | [9]
inactive: all other assays above

O=S(=O)(O)C(F)(F)C(F)(F)C(F)(F)C(F)(F)C(F)(F)C(F)(F)C(F)(F)F
not listed: [7]
inactive: all other assays above

COC(=O)CCC(F)(F)C(F)(F)C(F)(F)C(F)(F)F
not listed: [7] | [9]
inactive: all other assays above

FC(F)(F)C(F)(F)C(F)(F)C(F)(F)C(F)(F)C(F)(F)CC1CO1 (stereo unspecified)
not listed: [7]
inactive: all other assays above

Reference: PubChem BioAssay (EPA / NIEHS)
